The values that follow come from the supplement of paper PMC12636033.

± gives the standard deviation of the averaged measurements. In all, about 33,000 sequences were measured (“E-score (rank enrichment, -0.5 to 0.5)”: median about -0.0028, highest 2% from about 0.23 on). The full list was thinned out, with the highest values kept by preference.

In the assay the test system is 2Sb-muMax20 (muMax20 with two 1,3-bis(methyl)benzene Cys staples, A13C/A17C and Q88C/A92C, C-terminal Lys). Kind of assay: PBM 8-mer E-score (E-score (rank enrichment, -0.5 to 0.5)); higher = stronger preferential binding. Here is the method: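 Protein binding microarray (universal PBM chip covering all 10-mers in fixed probe flanks) with chemically synthesized human Max(13-93) bHLH-LZ analogs (not full-length Max) bearing noncanonical residues (hArg, Tha, Aib, Nle at 65) and aromatic Cys staples. Read-out per 8-mer (and its reverse complement): E-score (rank-based enrichment, -0.5 to 0.5) and Z-score of median probe intensity.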
Consider CGGGGATA, for which the “PBM 8-mer E-score” value is 0.0352 ± 0.012.
Turning to ATCACGCG, the “PBM 8-mer E-score” value stood at 0.239 ± 0.026.
As for ATAAACAA, the “PBM 8-mer E-score” value turned out to be 0.157 ± 0.019.
Consider AACAAACA, for which the “PBM 8-mer E-score” value was found to be 0.257 ± 0.003.
As for AATGAAGA, the figure is 0.0161 ± 0.012; as for CTATTAGC, 0.0397 ± 0.078; as for ACACGGGT, -0.046 ± 0.012.
To CTAGGCAA belongs -0.167 ± 0.047.
As to TATTAATA, the “PBM 8-mer E-score” value was 0.296 ± 0.027.
Take CCACGCGG: the “PBM 8-mer E-score” value stood at 0.323 ± 0.026.
Take ACCACGCA: the “PBM 8-mer E-score” value is -0.0882 ± 0.019.
To AAAAGTAT belongs 0.083 ± 0.012.
Consider GACATTAA, for which the “PBM 8-mer E-score” value came out at 0.0446 ± 0.036.
On to CTGACGCC, for which the “PBM 8-mer E-score” value was -0.0915 ± 0.025.
In the case of GCCCCAAA, the “PBM 8-mer E-score” value is 0.117 ± 0.0026.
In the case of AGCTATTA, the “PBM 8-mer E-score” value came out at 0.251 ± 0.019.
To CTAATCAA belongs 0.277 ± 0.014.
As for TTAATCAA, the figure is 0.0337 ± 0.0076; as for ATCTCTGC, 0.124 ± 0.041.
As for GTTATTAA, the “PBM 8-mer E-score” value is 0.0581 ± 0.1.
To CTATACTA belongs 0.169 ± 0.015; to ATGCCATG, 0.026 ± 0.072.
As for CATGATTA, the figure is 0.236 ± 0.035.
Regarding TGGGGGAA, the “PBM 8-mer E-score” value was 0.0145 ± 0.015.
Take TGATTGCA: the “PBM 8-mer E-score” value was 0.2879 ± 0.0004.
To ATTGGGGA belongs 0.244 ± 0.0088; to ATAGTTAG, 0.136 ± 0.038.
As for ACAATTGA, the figure is 0.194 ± 0.031.
As to AATACGAT, the “PBM 8-mer E-score” value came to 0.0313 ± 0.056.
Regarding GCGCCCCA, the “PBM 8-mer E-score” value is 0.0563 ± 0.082.
Turning to AGTTGCTA, the “PBM 8-mer E-score” value is 0.0844 ± 0.05.
Turning to CGTACCCC, the “PBM 8-mer E-score” value stood at 0.246 ± 0.015.
With AAATAACA, the “PBM 8-mer E-score” value came to 0.0873 ± 0.044.
To TAATGGGA belongs 0.147 ± 0.011; to ACCAACTA, 0.0506 ± 0.082; to ATGGCCGC, -0.0812 ± 0.007.
To AATAACCG belongs 0.0384 ± 0.018; to CGAATGTA, 0.241 ± 0.011; to CAAATCCA, 0.0168 ± 0.048.
With CTAATAGA, the “PBM 8-mer E-score” value is 0.12 ± 0.054.
GGCATTAA: the “PBM 8-mer E-score” value was -0.00398 ± 0.043.
To GTTCCCCA belongs 0.0903 ± 0.0034.
GGAATGTA: the “PBM 8-mer E-score” value stood at 0.0875 ± 0.012.
To CATTCTTC belongs 0.0315 ± 0.021.
As for GGGGGTAA, the figure is -0.0157 ± 0.073.
Consider AATAATTA, for which the “PBM 8-mer E-score” value was determined as 0.269 ± 0.06.
With GCTTATTA, the “PBM 8-mer E-score” value was determined as 0.1305 ± 0.0011.
On to CACGTGCC, for which the “PBM 8-mer E-score” value was 0.377 ± 0.015.
On to GAAACATA, for which the “PBM 8-mer E-score” value was determined as 0.268 ± 0.048.
For CTGGGATA, the “PBM 8-mer E-score” value was -0.0992 ± 0.038.
Consider TCGGACGA, for which the “PBM 8-mer E-score” value is -0.0961 ± 0.011.
As for ATATGCCA, the figure is 0.305 ± 0.06; as for CCCCTCCC, 0.297 ± 0.13; as for ATTCTTCA, 0.00503 ± 0.029.
To TGCACTAA belongs 0.102 ± 0.019; to ATGCGTAG, 0.151 ± 0.017; to CAAGTAAA, 0.114 ± 0.018.
As for CCCAATTA, the figure is 0.221 ± 0.021; as for ACCCCTAG, 0.11 ± 0.029.
Take TAAGGCGA: the “PBM 8-mer E-score” value is 0.0332 ± 0.024.
To ACCACCCC belongs 0.165 ± 0.0053; to GATAGCCC, 0.0239 ± 0.026.
As for CACCCAAA, the figure is 0.211 ± 0.02; as for ATGCATAA, 0.213 ± 0.023.
Consider ATTAATAA, for which the “PBM 8-mer E-score” value was 0.177 ± 0.038.
As for GAGTTAAC, the figure is 0.0742 ± 0.055; as for GCTCTGGA, -0.0441 ± 0.02.
As for ACTGAGAA, the figure is -0.135 ± 0.097.
As for CCATGGGG, the figure is -0.134 ± 0.03; as for GTCCGACA, -0.0883 ± 0.025.
CCACAGAG: the “PBM 8-mer E-score” value was -0.0457 ± 0.076.
As to ACCCTTGA, the “PBM 8-mer E-score” value is -0.145 ± 0.041.
To AACATGCT belongs 0.0156 ± 0.11; to ATGAATGC, 0.164 ± 0.06; to CCAGATCG, -0.185 ± 0.061.
As for ACGCATAG, the figure is -0.0652 ± 0.023; as for ATTCCGTA, -0.178 ± 0.0038.
GCCCACCC: the “PBM 8-mer E-score” value came to 0.359 ± 0.045.
Regarding ACTCCCCT, the “PBM 8-mer E-score” value was found to be 0.266 ± 0.028.
As for AGATCCCA, the figure is -0.0112 ± 0.031; as for AAGCCCAA, 0.14 ± 0.085; as for AACACGTC, 0.0373 ± 0.11.
CGCTGTTC: the “PBM 8-mer E-score” value came out at -0.0947 ± 0.036.
To CATTAATG belongs 0.18 ± 0.016.
With CATAATAA, the “PBM 8-mer E-score” value is 0.123 ± 0.049.
As for CCGCGTAC, the “PBM 8-mer E-score” value was determined as -0.0836 ± 0.06.
